Measured values reported in ChEMBL document CHEMBL4513216, “Probing the Open Global Health Chemical Diversity Library for Multistage-Active Starting Points for Next-Generation Antimalarials” (ACS Infect Dis, 2020).
Screen size: about 69,000 compounds; about 8,600 (12%) showed an effect of 50% or more. Only a selection was taken, and strong results are over-represented in it overall.

test system: Plasmodium berghei; experiment: Screen against P. berghei liver stage (PbLuc), transformed with Luciferase, at 10uM; assay type: functional, HepG2; conditions: tested at 10 uM

Compound | INHIBITION [%]
Cn1cnc2c1C(COCC1CCOCC1)CN(C1CCOCC1)C2 (configuration not stated) | -0.569
CC(=O)NCCNC(=O)C1(N2CCCCC2)Cc2ccccc2C1 | -46.4
COc1ccc(CCN2CC(NCc3ncc[nH]3)CC2=O)cc1 (configuration not stated) | -5.19
O=C(NCC1Cn2nnc(-c3ccncc3)c2CO1)c1ccc[nH]1 (configuration not stated) | 31.4
C[C@@H]1CN(Cc2ccncc2)C[C@@]1(O)C1CC1 | 3.19
CN1CCC(N(CCc2ccccc2)C(=O)c2cc[nH]c2)CC1 | 32.8
CC(C)NC(=O)C1CN(C(=O)N(C)C)CC12CCOCC2 (configuration not stated) | 89.2
CCOc1ccc(C(=O)CCC(=O)NCc2cncn2CC)cc1C | -5.59
Cc1noc(C2CCCN(C(=O)c3scnc3Cl)C2)n1 (configuration not stated) | 74.2
c1ccc(N2CCCC3(CCN(Cc4cccs4)C3)C2)nc1 (configuration not stated) | 44.9
Cc1cc(=O)[nH]c(=O)n1COCCOCc1ccccc1 | 8.41
CN1CCN(S(C)(=O)=O)c2ccc(F)cc21 | 21.8
COc1cccc(OCCNS(C)(=O)=O)c1 | -0.614
CC(=O)N[C@@H]1Cc2ccccc2[C@H]1Nc1ccncn1 | 67.5
CC(C)CNC(=O)N1CC[C@@H]2CN(Cc3cccnc3)S(=O)(=O)[C@@H]2CC1 | 32.1
CC1(C)CNC(=O)c2nc(CCN3CCOCC3)[nH]c2C1 | -13
Cc1csc(CN2CCC3(CC2)COC(COCC2CC2)C3)n1 (configuration not stated) | 43
O=C1N(Cc2ccc(F)c(F)c2)CCCC1(O)CNCc1cccnc1 (configuration not stated) | 60.9
CC(NCCn1cccn1)c1ccc(F)cc1F (configuration not stated) | 16.8

Compound | INHIBITION [%]
CC(C)CNC(=O)Nc1ccc(CN2CCOC2=O)cc1 | 23.2
Cn1nccc1CNC(=O)Nc1cc(C(F)(F)F)c[nH]c1=O | 55.1
c1ccc(-c2nnc([C@H]3CCN(C4CCC4)C3)o2)cc1 | 46.4
NC(=O)c1cn[nH]c1C1CCCN1C(=O)c1ccccn1 (configuration not stated) | 11.8
O=C(c1ccc[nH]1)N1CCCC1c1nc(-c2ccccc2)n[nH]1 (configuration not stated) | -1.76
CS(=O)(=O)N1CCCC1c1cccc(Nc2nccs2)n1 (configuration not stated) | -17.7
O=C(COc1ccc(-n2cccn2)nn1)N1CCCC1 | -66.4
CC(=O)N1CCC(NC(=O)c2ccccc2-n2cnnn2)CC1 | 35.9
Cc1ncoc1C(=O)N1CCn2c(COc3cccnc3)cnc2C1C (configuration not stated) | 5.67
Cc1noc(C)c1-c1nc(C2CCCN(CCC(N)=O)C2)ccc1CO (configuration not stated) | -19
CS(=O)(=O)CCC(=O)Nc1nccn1Cc1ccccc1Cl | 53.5
CCc1cc(N2CCN(c3ccc(Cl)cn3)CC2)n2nccc2n1 | 81.2
CC(C)c1nc(CN(C)C(=O)c2ccc3c(c2)OCO3)cs1 | -40.4
O=C1Nc2ccccc2NC12CCN(Cc1nnc(C3CC3)o1)CC2 | 56.1
CC(C)n1cnc2c1C(C(=O)NCCO)N(Cc1ccccc1)CC2 (configuration not stated) | -18.4
O=C(CSc1ccccn1)NCc1ccc2c(c1)CCC(=O)N2 | 35
CCOC(=O)C1(NC(=O)CCNc2cc(C)ccc2OC)CCCCC1 | -7.77
O=C(O)[C@@H]1CN(Cc2cnc(C3CCCCC3)nc2)C[C@H]1C1CC1 | 29.6
CN(Cc1cn2c(n1)CN(Cc1nccs1)CC2)Cc1ccco1 | 43.9

Compound | INHIBITION [%]
Cc1ccc(CN2Cc3nnn(C)c3C(COCC3CC3)C2)s1 (configuration not stated) | 71.8
CCc1nccn1C1CCCN(C(=O)CCCc2ccccn2)C1 (configuration not stated) | -6.14
COc1ccc2cc(C3CN(C(=O)CCNC(C)=O)CCO3)ccc2c1 (configuration not stated) | 81.9
COCCn1nc(C(=O)N(C)Cc2cccnc2)ccc1=O | 6.72
COc1nn(C)c2c1CCCN(C(=O)c1ccc[nH]1)C2 | -15.7
Cc1cccc(CNC2CC(=O)N(Cc3cccc(F)c3)C2)c1 (configuration not stated) | 13.87
O=C(Cc1cccc(F)c1)NCCNS(=O)(=O)C1CCCC1 | 25.3
O=C(COCc1ccccc1Cl)N1CCN(c2ncccn2)CC1 | -133
CN(C)CC1CN(CCOc2cccc(C#N)c2)CCO1 (configuration not stated) | 41.4
COc1ccc(NC(=O)N2CCCCC2c2ncc[nH]2)cc1 (configuration not stated) | 11.2
Cc1nn(C)c2c(NC3CCCC3)nc(C3CC3)nc12 | 54.2
O=C(Nc1c(N2CCCC2)cccc1N1CCCC1)c1cnccn1 | 48
CC(Cn1cccn1)NC(=O)NCc1ccnc(OC2CCCC2)c1 (configuration not stated) | 23.5
COc1ccc(C(=O)N2CC(=O)N(C3CCC3)CC(O)C2)c(OC)c1 (configuration not stated) | 13.9
CN1CCCC(c2cccc(-c3cccc(F)c3)n2)C1 (configuration not stated) | 36
c1nc(NCc2cc3n(n2)CCN(C2CCCCC2)C3)c2nc[nH]c2n1 | 78.5
Cn1cccc1CNC(=O)N(CCO)C1CCCc2ccccc21 (configuration not stated) | 26.8
Cc1nc2c(c(NC(C)C)n1)CCN(C(=O)c1ccno1)CC2 | 49.1
COCCN1CCC(c2nc3ccc(-c4ccccc4)cn3n2)CC1 | -18.4
